Compound activity from PubChem BioAssay.
MOR-DOR inv ag: inverse agonists of human mu-delta opioid receptor heterodimerization. cell-based MOR-DOR heterodimer luminescence, inverse agonism. inhibition, % at 9.3 µM. hit rate 0.21% among 340,000; in the data active = inhibition above about 22%, passing the limit was not always enough;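 note: 0% = cells with DMSO and 100% = wells without cells with DMSO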
Target sequence (P35372 whole entry, looked up): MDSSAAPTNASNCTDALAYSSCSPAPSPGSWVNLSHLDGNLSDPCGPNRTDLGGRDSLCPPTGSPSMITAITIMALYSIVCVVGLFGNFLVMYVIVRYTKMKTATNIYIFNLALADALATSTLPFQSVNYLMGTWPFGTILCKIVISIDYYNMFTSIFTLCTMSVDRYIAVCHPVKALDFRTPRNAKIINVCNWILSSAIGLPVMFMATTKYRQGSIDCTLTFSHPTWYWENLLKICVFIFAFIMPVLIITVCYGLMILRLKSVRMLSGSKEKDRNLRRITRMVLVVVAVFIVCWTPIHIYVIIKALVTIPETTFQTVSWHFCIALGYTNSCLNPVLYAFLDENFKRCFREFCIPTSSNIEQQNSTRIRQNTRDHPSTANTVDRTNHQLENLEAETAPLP
Target sequence (P41143 whole entry, looked up): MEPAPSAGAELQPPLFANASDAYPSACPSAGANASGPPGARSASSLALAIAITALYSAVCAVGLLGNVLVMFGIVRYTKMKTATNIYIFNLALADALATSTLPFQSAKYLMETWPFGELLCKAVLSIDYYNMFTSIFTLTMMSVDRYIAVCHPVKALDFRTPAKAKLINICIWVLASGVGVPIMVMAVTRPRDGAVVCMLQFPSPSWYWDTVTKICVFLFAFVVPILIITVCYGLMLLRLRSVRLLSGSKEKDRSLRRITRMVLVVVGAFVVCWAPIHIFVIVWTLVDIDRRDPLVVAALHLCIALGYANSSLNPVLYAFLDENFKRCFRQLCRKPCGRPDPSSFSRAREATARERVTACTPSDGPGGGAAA
HTR5A ag: counter-screen for OPRM1-OPRD1 agonists: human HTR5A agonism; HTR5A agonist assay, luminescence, cell-based; activation, % at 9.3 µM; hit rate 0.61% among 340,000; AID 504692; in the data active = activation mostly above about 9.5%, no sharp cut-off; inactive = mostly below about 7.6%;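 note: 0% = cells with vehicle only and 100% = reference agonist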
MOR-DOR ag: agonists of human mu-delta opioid receptor heterodimerization | P35372+P41143 | cells, OPRM1-OPRD1 heterodimerization, luminescence | activation, % at 9.3 µM | hit rate 0.3% among 340,000 | AID 504326;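 note: 0% = vehicle-treated cells and 100% = reference agonist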
HTR5A inv ag: HTR5A inverse agonism, opioid heterodimer counter-screen. AID 504634. inhibition, % at 9.3 µM. P47898. hit rate 0.083% among 340,000. HTR5A cell line, luminescence; in the data active = inhibition mostly above about 23%, no sharp cut-off; inactive = mostly below about 18%;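 note: 0% = cells with DMSO and 100% = no-cell wells with DMSO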
MOR-DOR ag conf: confirmation of human OPRM1-OPRD1 heterodimerization agonists; cells, MOR-DOR heterodimerization, luminescence complementation; hit rate 45% among 830; shares compounds with MOR-DOR ag; activation, % at 9.3 µM; AID 504904;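 note: 0% = vehicle-treated cells and 100% = reference agonist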
HTR5A ag counter: HTR5A agonism, opioid heterodimer counter-screen. hit rate 8% among 830. HTR5A agonist counterscreen, cell luminescence. activation, % at 9.3 µM. shares compounds with MOR-DOR ag; in the data active = activation above about 17%;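 note: 0% = vehicle-treated cells and 100% = reference agonist response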
* = called active by the depositor; i = inactive; · = not tested or not shown; ! = not active in a repeat. The list is not random: actives were taken first. Their share in the collection is about 1.1%. Cut-off read from the data, not from the text of the source, unless noted: active = activation above about 18%; inactive = the rest.

SMILES	MOR-DOR inv ag	HTR5A ag	MOR-DOR ag	HTR5A inv ag	MOR-DOR ag conf	HTR5A ag counter
O=C(c1sc2ccccc2c1Cl)N(Cc1cccs1)C1CCS(=O)(=O)C1 (stereo not given)	i	0	162*	0	3	-6
Cc1cc(C2(c3ccc(O)c(C)c3)C(=O)Nc3ccccc32)ccc1O	-92	10	20*	-16	-3	1
CC(=O)C[C@H]1c2ccccc2S(=O)(=O)N1c1ccccc1	-2	-1	0	3	·	·
CN1C2CCC1CC(N(CCc1ccccc1)C(=O)c1ccc(Cl)cc1)C2 (stereo not given)	-11	2	2	-8	·	·
CCOC(=O)N1CCC(NC(=O)CCS(=O)(=O)c2ccc3c(c2)CCN3C(C)=O)CC1	-1	0	0	-14	·	·
CCC(C)[C@H](NC(=O)C1CC(=O)N(c2ccc(OC)cc2)C1)C(=O)N1CCCCC1 (stereo not given in full)	8	7	-2	-11	·	·
Cc1ccc(S(=O)(=O)N2CCN(C(=O)C(C)Cn3nc(C)c(C)c3C)CC2)cc1 (stereo not given)	14	-4	-3	-4	·	·
CC1=C(C(=O)Nc2ccccn2)C(c2ccc(Cl)cc2Cl)NC(=S)N1 (stereo not given)	14	-4	-2	9	·	·
O=C(Cn1ncc2c([nH]c3ccccc32)c1=O)Nc1ccc(CN2CCCCC2)cc1	15	2	-3	-7	·	·
C#CC(=O)N(c1cc(OC)ccc1OC)C(C(=O)NC1CCCC1)c1cccs1 (stereo not given)	-221	15	37*	-27	18	20*
COc1ccc(C(=O)C2CCCN(C(=O)C3=CCCC3)C2)c(C)c1 (stereo not given)	13	-2	-3	-1	·	·
COc1ccc(C(CNC(=O)c2ccc(Br)o2)N2CCN(C)CC2)cc1 (stereo not given)	15	1	-3	-4	·	·
Fc1ccc(-c2csc(=S)[nH]2)cc1	3	-3	-1	7	·	·
CCOC(=O)c1c(C)[nH]c(C(=O)OCC(O)=C(C#N)c2nc3ccccc3[nH]2)c1C	-193	13*	38*	-50	31*	7
CN1C2C=C(N(CCc3ccccc3)C(=O)c3ccc(Cl)cc3)CC1CC2 (stereo not given)	-377	1	73*	5	89*	-4
CN(C)C(CNC(=O)CCOc1ccccc1)c1ccco1 (stereo not given)	-141	6	26*	4	24*	3
COCc1c(C(=O)N/N=C/c2cccc3ccccc23)nnn1-c1nonc1N	-137	5	27*	-14	15	5
CC(C)[C@H](NC(=O)c1c(F)cccc1F)C(=O)Nc1cccc(Br)c1	-126	8	22*	-32	12	0
CC(=O)c1sc(NC(=O)C(C)Oc2ccc3c(C)cc(=O)oc3c2)nc1C (stereo not given)	18	0	-3	-1	·	·
CCN(Cc1ccccc1)S(=O)(=O)c1ccc(C(=O)N(CCCN(C)C)c2nc3cc4c(cc3s2)OCO4)cc1	-138	3	25*	-8	0	-3
C=CCN1N=C(c2ccc(NC(=O)c3ccccc3)cc2)CSC1=O	-285	3	55*	19	1	-4
O=C(CCN1C(=O)c2ccccc2C1=O)OCN1C(=O)c2ccccc2C1=O	13	2	-3	-25	·	·
N=c1n(Cc2ccccc2)c2ccccc2n1CC(O)COc1ccccc1 (stereo not given)	-225	-2	43*	7	0	-7
O=C1Cc2c([nH]c3ccc([N+](=O)[O-])cc23)-c2ccccc2N1	-108	1	22*	-3	9	2
COc1ccc(N(C(=O)c2snc(C(N)=O)c2N)C(C(=O)NC2CCCC2)c2cccs2)cc1OC (stereo not given)	-17	-1	2	2	·	·
SMILES	MOR-DOR inv ag	HTR5A ag	MOR-DOR ag	HTR5A inv ag	MOR-DOR ag conf	HTR5A ag counter
Cc1c(C(=O)N(Cc2cccs2)C2CCS(=O)(=O)C2)oc2ccccc12 (stereo not given)	-138	5	27*	-16	-2	-7
O=C(Nc1cccnc1)OC1CCCC1	10	-4	-2	-6	·	·
COc1ccc(OC)c(CCNC(=O)C2CCN(c3ncnc4c3nc3n4CCCCC3)CC2)c1	15	1	-3	-7	·	·
O=C(N/N=C1\CCCc2ccccc21)c1ccccc1Cl	7	1	-1	-22	·	·
CC(C)(C)C1CCC(=NNc2nc3ccccc3[nH]2)CC1 (stereo not given)	7	-1	-1	1	·	·
OC1(c2ccc(F)cc2)CN(c2ccccc2)C2=[N+]1CCS2 (stereo not given)	13	0	-3	-9	·	·
Cc1ccc(C)c(NC(=S)NCC(c2ccccc2)N(C)C)c1 (stereo not given)	i	2	265*	-6	361*	-2
CN1C(=O)CSc2ccc(NC(=O)N3CCN(c4ccccn4)CC3)cc21	-218	1	36*	-2	26*	8
Cc1cccc(-n2nc(C(=O)c3ccco3)cc(-c3nc4ccccc4[nH]3)c2=N)c1	-222	-1	31*	3	1	0
COc1ccc(C2Nc3ccccc3C(=O)N2Cc2ccccc2)cc1CSc1ccccn1 (stereo not given)	-188	0	35*	-2	1	4
c1ccc(CNc2c3ccccc3nc3ccccc23)cc1	-122	-1	22*	5	1	-2
COc1ccccc1NS(=O)(=O)c1cccc(C(=O)NCC(c2ccccc2OC)N2CCCC2)c1 (stereo not given)	5	10	-1	9	·	·
CCOC(=O)C1=C(COC(=O)CCc2ccccc2)NC(=O)NC1C (stereo not given)	12	-6	-3	14	·	·
COc1ccc2c(Cl)c(-c3nnc4n3CCCCC4)sc2c1	-455	4	81*	-11	15	5
COc1ccc(CN2CCN(CC(O)Cn3c4ccccc4c4ccccc43)CC2)cc1 (stereo not given)	-105	-2	21*	6	24*	-2
Cc1cccc(-c2nnc(SCC(=O)C(C)(C)C)n2C)c1	-1	0	0	-51	·	·
Cc1c(Cl)cccc1NC(=S)NCC(c1cccnc1)N(C)C (stereo not given)	i	0	474*	-13	15	6
O=C(CNC(=O)N1CC(=O)Nc2ccccc21)NCCc1c[nH]c2ccccc12	11	15	-2	-39	·	·
CN(CCC#N)C(=O)CSc1nnc(-c2c[nH]c3ccccc23)o1	3	1	-1	-4	·	·
Cc1ccc(S(=O)(=O)Nc2cccc(C(=O)NCC(c3ccccc3)N(C)C)c2)cc1F (stereo not given)	-263	-8	51*	19	0	0
CN1CCN(Cc2nc3ccccc3c(=O)n2Cc2nc(-c3ccc4ccccc4c3)cs2)CC1	-98	9.0*	20*!	-36	49*	-1
